Data published in PubChem BioAssay (NCI).
Compounds without any hit were thinned out: in the full panel of roughly 83,000, 20% have a hit.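 Interpretation: 100, growth as untreated; towards 0, rising growth inhibition; 0, no net growth; 0 to -100, cell death. Compounds scoring below 10 were considered active.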 Values without a mark were called inactive. Activity calls are given as the source filed them.

What was measured:
Experiment in all cases: NCI-60 one-dose screen, 48 h (100 = growth as untreated, 0 = no growth, -100 = all killed)
Conditions in all cases: 10 µM unless noted
NCI-H23 lung = tested on: NCI-H23 lung
NCI-H226 lung = tested on: NCI-H226 lung
NCI-H322M lung = tested on: NCI-H322M lung
HOP-62 NSCLC = tested on: HOP-62 NSCLC
NCI-H460 lung = tested on: NCI-H460 lung
HOP-92 NSCLC = tested on: HOP-92 NSCLC
NCI-H522 lung = tested on: NCI-H522 lung
A549/ATCC NSCLC = tested on: A549/ATCC NSCLC
786-0 renal = tested on: 786-0 renal
COLO 205 colon = tested on: COLO 205 colon
DU-145 prostate = tested on: DU-145 prostate
K-562 leukemia = tested on: K-562 leukemia
MALME-3M melanoma = tested on: MALME-3M melanoma
MDA-MB-231 breast = tested on: MDA-MB-231 breast
RXF 393 renal = tested on: RXF 393 renal
SF-268 CNS = tested on: SF-268 CNS
SF-295 CNS = tested on: SF-295 CNS
SF-539 CNS = tested on: SF-539 CNS
UACC-257 melanoma = tested on: UACC-257 melanoma
M14 melanoma = tested on: M14 melanoma

Work on `CC(C)(NC(=O)O[C@@H]1CN2CCC1CC2)c1csc(-c2ccc(F)cc2)n1` yielded a growth (NCI-H23 lung) of 96.3%, a growth (NCI-H226 lung) of 89.9% and a growth (NCI-H322M lung) of 98.9%. The growth (HOP-62 NSCLC) was 99.4%, the growth (NCI-H460 lung) was 101% and the growth (HOP-92 NSCLC) was 98%. The growth (NCI-H522 lung) was 95.4%, the growth (A549/ATCC NSCLC) was 101% and the growth (786-0 renal) was 99.3%. The growth (COLO 205 colon) was 111%, the growth (DU-145 prostate) was 112% and the growth (K-562 leukemia) was 94.5%. It also gave a growth (MALME-3M melanoma) of 97.1%, a growth (MDA-MB-231 breast) of 102% and a growth (RXF 393 renal) of 105%. For the same molecule, the growth (SF-268 CNS) was 88.7%, the growth (SF-295 CNS) was 101% and the growth (SF-539 CNS) was 95.3%. For the same molecule, the growth (UACC-257 melanoma) was 102% and the growth (M14 melanoma) was 84.9%.
With `COC(=O)CC[C@H](Cc1ccccc1)NC(=O)c1csc([C@@H](C[C@H](C(C)C)N(C)C(=O)[C@@H](NC(=O)[C@H]2CCCCN2C)C(C)C)OC(C)=O)n1` the growth (NCI-H23 lung) was 51%, the growth (NCI-H226 lung) was 83% and the growth (NCI-H322M lung) was 51%. For the same molecule, the growth (HOP-62 NSCLC) was 52.7%, the growth (NCI-H460 lung) was 21.7% and the growth (HOP-92 NSCLC) was -1.54% (active). The growth (NCI-H522 lung) was 9.28% (active), the growth (A549/ATCC NSCLC) was 40.4% and the growth (786-0 renal) was 34.8%. For the same molecule, the growth (COLO 205 colon) was -49.7% (active), the growth (DU-145 prostate) was 39.1% and the growth (K-562 leukemia) was 24.4%. For the same molecule, the growth (MALME-3M melanoma) was 74.2%, the growth (MDA-MB-231 breast) was 36.8% and the growth (RXF 393 renal) was 69.6%. For the same molecule, the growth (SF-268 CNS) was 26.6%, the growth (SF-295 CNS) was 32% and the growth (SF-539 CNS) was 9.4% (active). The growth (UACC-257 melanoma) was 66.6% and the growth (M14 melanoma) was 20.2%.
Molecule `COc1cccc2c1c(C(=O)c1ccco1)cn2Cc1ccc(F)cc1` has a growth (NCI-H23 lung) of 111%, a growth (NCI-H226 lung) of 96.3% and a growth (NCI-H322M lung) of 115%. The growth (HOP-62 NSCLC) was 125%, the growth (NCI-H460 lung) was 113% and the growth (HOP-92 NSCLC) was 63.4%. For the same molecule, the growth (NCI-H522 lung) was 76.2%, the growth (A549/ATCC NSCLC) was 112% and the growth (786-0 renal) was 110%. It also gave a growth (COLO 205 colon) of 123%, a growth (DU-145 prostate) of 100% and a growth (K-562 leukemia) of 253%. For the same molecule, the growth (MALME-3M melanoma) was 131%, the growth (MDA-MB-231 breast) was 89.9% and the growth (RXF 393 renal) was 131%. For the same molecule, the growth (SF-268 CNS) was 114%, the growth (SF-295 CNS) was 122% and the growth (SF-539 CNS) was 113%. For the same molecule, the growth (UACC-257 melanoma) was 104% and the growth (M14 melanoma) was 131%.
With `CCOC(=O)[C@@H](C)C[C@H](Cc1ccccc1)NC(=O)c1csc([C@@H](C[C@H](C(C)C)N(C)C(=O)[C@@H](NC(=O)[C@H]2CCCCN2C)C(C)(C)CC)OC(C)=O)n1` the growth (NCI-H23 lung) was 26.9%, the growth (NCI-H226 lung) was -41.7% (active) and the growth (NCI-H322M lung) was 34.4%. The growth (HOP-62 NSCLC) was 18.8%, the growth (NCI-H460 lung) was -10.1% (active) and the growth (HOP-92 NSCLC) was 16%. The growth (NCI-H522 lung) was -32.8% (active), the growth (A549/ATCC NSCLC) was 10.1% and the growth (786-0 renal) was 1.55% (active). For the same molecule, the growth (COLO 205 colon) was -62.6% (active), the growth (DU-145 prostate) was 0.285% (active) and the growth (K-562 leukemia) was 5.03% (active). The growth (MALME-3M melanoma) was 11.9%, the growth (MDA-MB-231 breast) was -1.28% (active) and the growth (RXF 393 renal) was 23.5%. The growth (SF-268 CNS) was 12.3%, the growth (SF-295 CNS) was -4.66% (active) and the growth (SF-539 CNS) was -28.4% (active). The growth (UACC-257 melanoma) was 48.1% and the growth (M14 melanoma) was -26.8% (active).
`Oc1c(CCl)cc(Cl)cc1CCl` was tested, and the growth (NCI-H23 lung) was 100%, the growth (NCI-H226 lung) was 98.8% and the growth (NCI-H322M lung) was 123%. It also gave a growth (HOP-62 NSCLC) of 95.1%, a growth (NCI-H460 lung) of 108% and a growth (HOP-92 NSCLC) of 92.8%. For the same molecule, the growth (NCI-H522 lung) was 105%, the growth (A549/ATCC NSCLC) was 116% and the growth (786-0 renal) was 114%. For the same molecule, the growth (COLO 205 colon) was 109%, the growth (DU-145 prostate) was 122% and the growth (K-562 leukemia) was 99.3%. The growth (MALME-3M melanoma) was 110%, the growth (MDA-MB-231 breast) was 104% and the growth (RXF 393 renal) was 119%. The growth (SF-268 CNS) was 104%, the growth (SF-295 CNS) was 106% and the growth (SF-539 CNS) was 104%. The growth (UACC-257 melanoma) was 131% and the growth (M14 melanoma) was 108%.
With `CCOC(=S)S[C@H]1C[C@@H]2[C@H](CC[C@]3(C)C(=O)CC[C@@H]23)[C@@]2(C)CCC(=O)C=C12` the growth (NCI-H23 lung) was 101%, the growth (NCI-H226 lung) was 106% and the growth (NCI-H322M lung) was 102%. It also gave a growth (HOP-62 NSCLC) of 112%, a growth (NCI-H460 lung) of 105% and a growth (HOP-92 NSCLC) of 117%. For the same molecule, the growth (NCI-H522 lung) was 95.6%, the growth (A549/ATCC NSCLC) was 107% and the growth (786-0 renal) was 102%. It also gave a growth (COLO 205 colon) of 115%, a growth (DU-145 prostate) of 103% and a growth (K-562 leukemia) of 95.3%. For the same molecule, the growth (MALME-3M melanoma) was 107%, the growth (MDA-MB-231 breast) was 95.2% and the growth (RXF 393 renal) was 102%. It also gave a growth (SF-268 CNS) of 95.5%, a growth (SF-295 CNS) of 95.7% and a growth (SF-539 CNS) of 99.7%. The growth (UACC-257 melanoma) was 101% and the growth (M14 melanoma) was 102%.
In the case of `CCC(=O)Nc1ccc(Cl)c(Cl)c1`, the growth (NCI-H23 lung) is reported as 96.5%, the growth (NCI-H226 lung) is reported as 102% and the growth (NCI-H322M lung) is reported as 93.5%. For the same molecule, the growth (HOP-62 NSCLC) was 93.7%, the growth (NCI-H460 lung) was 111% and the growth (HOP-92 NSCLC) was 76.8%. The growth (NCI-H522 lung) was 84.7%, the growth (A549/ATCC NSCLC) was 92.5% and the growth (786-0 renal) was 91.1%. It also gave a growth (COLO 205 colon) of 107%, a growth (DU-145 prostate) of 115% and a growth (K-562 leukemia) of 97.6%. For the same molecule, the growth (MALME-3M melanoma) was 102%, the growth (MDA-MB-231 breast) was 92.2% and the growth (RXF 393 renal) was 101%. For the same molecule, the growth (SF-268 CNS) was 105%, the growth (SF-295 CNS) was 98.3% and the growth (SF-539 CNS) was 92.4%. For the same molecule, the growth (UACC-257 melanoma) was 102% and the growth (M14 melanoma) was 103%.
